Assay results published in paper PMC12136788.
Changes are numbered by the printed parent chain. In all, about 24,000 sequences were measured (“enrichment r”: median about 0.99, highest 2% from about 3.7 on). The full list was thinned out, with the highest values kept by preference.

T1: UNK ZnF1-3 (human, UniProt Q9C0B0 31-174)
T1 sequence: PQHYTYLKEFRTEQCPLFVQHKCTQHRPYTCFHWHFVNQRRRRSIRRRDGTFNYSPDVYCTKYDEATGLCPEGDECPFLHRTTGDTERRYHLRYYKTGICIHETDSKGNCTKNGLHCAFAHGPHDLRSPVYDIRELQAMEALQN

B1: chr4:17841332:17841333:+_ENSG00000109805_ENST00000514176|hu_hu|FALSE|FALSE (ssRNA)
RNA: GGGAGUUCUACAGUCCGACGAUCCUUUUGUAUAGACUCGAAUUUCUGGCGAGCACGGACUUGUUAAGAUCUCAUUGCAAAUUUUCAUAGCCAAAUUGUCAUGUACUGUUAAGGCCUGAUAAUCUUGGGAAGUCUUGGCCUGAGCAACAGAGGAUUGAGCAUCA
B2: chr17:56552419:56552420:-_ENSMUSG00000013236_ENSMUST00000086828|mus_mus|mus_mus_mus_hu_False|28_48 (ssRNA)
RNA: GGGAGUUCUACAGUCCGACGAUCAAAAAAUACACUAUUUAAAAAAAAUGAAAUGUCACGGGAUACAGUUACACUGAGAGUUUUAAAAAAAAAUAAGAUUCUGGUCCUUGCCAAAAGUCCCCAGGCUGCAGAGCGGGGAGGAGCCAACAGAGGAUUGAGCAUCA
B3: chr17:56552419:56552420:-_ENSMUSG00000013236_ENSMUST00000086828|mus_mus|mus_mus_mus_hu_False|28_78 (ssRNA)
RNA: GGGAGUUCUACAGUCCGACGAUCAAAAAAUACACUAUUUAAAAAAAAUGAAAUGUCAGAAAAAGAAGUUACACUGAGAGUUUUAAAAGAAAGCUGGAUUCUGGUCCUUGCCAAAAGUCCCCAGGCUGCAGAGCGGGGAGGAGCCAACAGAGGAUUGAGCAUCA
B4: chr17:56552419:56552420:-_ENSMUSG00000013236_ENSMUST00000086828|mus_mus|mus_mus_mus_hu_False|28_58 (ssRNA)
RNA: B2 RNA with G77C, G79C, U81A, A88G, A92G, U93C, A94U, A95G
B5: chr17:56552419:56552420:-_ENSMUSG00000013236_ENSMUST00000086828|mus_mus|mus_mus_mus_hu_False|28_98 (ssRNA)
RNA: B2 RNA with U38A, U39A, A88G, A92G, U93C, A94U, A95G
B6: chr7:149068622:149068623:-_ENSMUSG00000025139_ENSMUST00000001950|mus_hu|mus_mus_mus_hu_False|78_88 (ssRNA)
RNA: GGGAGUUCUACAGUCCGACGAUCGUGAGGCCUCUGAGUGUGGCUUGUGCUCUGCAGUGUCUGCAGUUUGUUAAUAUCACGGAACAUACCAUCUAGAACGUUCCAGUCCCGCCUGACACCUUCAUUCCCAAUGGAGAAGAAAUCCAACAGAGGAUUGAGCAUCA
B7: chr5:135101456:135101457:-_ENSMUSG00000040731_ENSMUST00000036125|mus_mus|motif|central (ssRNA)
RNA: GGGAGUUCUACAGUCCGACGAUCACCCAAGAGUGCACCGUCAUAAGUCAGAGCCUCCUUCAGGGAAUCCACCUCAUCAAAUUCGGCAUAGCAGAACCCUUUAAAUUUGUCUGUGUCUUUGUCUCUGACUAGCCGCACACUCCGCAACAGAGGAUUGAGCAUCA
B8: chrX:130830059:130830060:+_ENSMUSG00000033578_ENSMUST00000037687|mus_mus|FALSE|FALSE (ssRNA)
RNA: GGGAGUUCUACAGUCCGACGAUCGGGCCAUGAUAGUUAUGGUUCGUGGGGAUGCCAUGGGGUCACCAAGGCAGGUCCCAACUAAUCCCUCUGCUUUGCGCAGCCCGGCUGUCAAGGCGCAGGCAGUUAGCACAGGGAGAGCUACAACAGAGGAUUGAGCAUCA
B9: chr1:163117127:163117128:-_ENSG00000143248_ENST00000313961|hu_mus|FALSE|FALSE (ssRNA)
RNA: GGGAGUUCUACAGUCCGACGAUCUGCUACAAAGGAUGUAACUCAACUCACAGGGCAACUUUUGGAAGCCUGACCAGAUGACUACUUGAUUAGCUCCUUAUAAAAUUCAGAGCGCACAAAGCGGGGCAGAGAAUCCUUCUCCAUCAACAGAGGAUUGAGCAUCA
B10: 139258410_139258530_201_CDS_ENSG00000114115_ENST00000232219|human|control|control (ssRNA)
RNA: GGGAGUUCUACAGUCCGACGAUCGCGGGACGGCUGGAGACUGCCGGGACAGCGGCUGCCGGUGCUACGCGGGUGGUGGGCGGCCCGGAAAUGAGCGCCCUCCGGGGACAGGGGGCUCUGCGGGGCGGCGACAGCUGGAUUCCCCAACAGAGGAUUGAGCAUCA
B11: chr17:56552419:56552420:-_ENSMUSG00000013236_ENSMUST00000086828|mus_mus|FALSE|FALSE (ssRNA)
RNA: GGGAGUUCUACAGUCCGACGAUCUUUGUUUUUUUCUUAAAAAAAAAAAAGAAAAAAAGAAAAAGAAAAAAAAUAUACACUAUUAAAAAAAAAUAAGAAAAAAAAUGUUGCCAAAAGGCAGGCAGGGGAGUGCGGAAGCAGAGGCAACAGAGGAUUGAGCAUCA
B12: chr2:65539780:65539781:-_ENSG00000198369_ENST00000356388|hu_hu|motif|central (ssRNA)
RNA: GGGAGUUCUACAGUCCGACGAUCUUUGCAAAACAACAAGCAAAAUUUCUUACUUCACUAGUAUCCUAUUCUAAUAUUGCGGAAUUUUUAGAAGUGGUGGCAACACAAUUUAAAAAAUGUUCUACUUUAGGGGUAAUGGGGAGGCAACAGAGGAUUGAGCAUCA
B13: chr17:56552419:56552420:-_ENSMUSG00000013236_ENSMUST00000086828|mus_mus|mus_mus_mus_hu_False|18_28 (ssRNA)
RNA: GGGAGUUCUACAGUCCGACGAUCAAAAAAUACACUAUUUAAAAAAAAUGAAAUGUCACGGGAUACAGUUACACUGAGAGUUUUAAAAGAAAGCUGGAUUCUGGUCCUUGCCAAAAGGCAGGCAGGGGCAGAGCGGGGAGGAGCCAACAGAGGAUUGAGCAUCA
B14: chr17:56552419:56552420:-_ENSMUSG00000013236_ENSMUST00000086828|mus_mus|motif|central (ssRNA)
RNA: B11 RNA with U80G, A81G
B15: chr7:54825262:54825263:-_ENSG00000132432_ENST00000352861|hu_hu|hu_hu_hu_mus_False|48_98 (ssRNA)
RNA: GGGAGUUCUACAGUCCGACGAUCCUGCCGGCUGGGCACAAACUGCAGCAUUACCUGAUCCAUGUUUGUUGGAUGGCGGAUUGAGAGUGCCAGGGACCGUAGCUCAGGAGAGAACCGAGCCCAACGGAACCGGAAGCUGGCAACCAACAGAGGAUUGAGCAUCA
B16: chr1:34870196:34870197:-_ENSMUSG00000037503_ENSMUST00000047534|mus_hu|motif|central (ssRNA)
RNA: GGGAGUUCUACAGUCCGACGAUCAUCUGAGCUCAUCUCAUCAGAUUGCAUAAAAAAUUAAAAUAGUAUCAAUUGACACCGGACUGAACUGGCUCAGGAUGGAAAUUCCAUUCCUUGGCAUGGAUACGUAAGUUCAAUGCAGAGCAACAGAGGAUUGAGCAUCA
B17: chr17:64801638:64801639:+_ENSG00000154229_ENST00000413366|hu_mus|hu_hu_hu_mus_False|78_78 (ssRNA)
RNA: GGGAGUUCUACAGUCCGACGAUCUAUAUAUAUAUAUACAUAUGUACACAUAUAUAGUAAGAGCCUAGUUAAACGUGUAAAGUAGCCAUUCAUUUUUAAAAUUACAUCUACAUUAAAAAAUUAAUAUAUCUGAUAGAGUGCCAGCAACAGAGGAUUGAGCAUCA
B18: chr3:148802587:148802588:-_ENSG00000071794_ENST00000310053|hu_mus|hu_hu_hu_mus_False|28_38 (ssRNA)
RNA: GGGAGUUCUACAGUCCGACGAUCUCCAACAACUUGUCCUCUCAUAGUUCCAAAUAAAACCAAAUCUUGCUCUUCAUCACUCGUUAGGAAGUCAUCUGGAGGGAUAACAUCUUGGAAUUCAAAAUGUGGCAAGAAAGUUGAGUACAACAGAGGAUUGAGCAUCA
B19: chr3:95023916:95023917:-_ENSMUSG00000053192_ENSMUST00000065482|mus_mus|FALSE|FALSE (ssRNA)
RNA: GGGAGUUCUACAGUCCGACGAUCUAAAUAAAUAAAUAAAUAAAUAUAGAUAGAUAAAUAAGUACGUACAUACAUACAAACCUACAAUUCAAUUGGCAGAUUCAUCAGCACCACCAGCACAAUAGAGGGAAGAGAACAAGAUUACAACAGAGGAUUGAGCAUCA
B20: chr3:95023916:95023917:-_ENSMUSG00000053192_ENSMUST00000065482|mus_mus|motif|central (ssRNA)
RNA: B19 RNA with U82G, A83G
B21: 17587070_17598549_148_CDS_ENSMUSG00000015733_ENSMUST00000015877|mouse|control|control (ssRNA)
RNA: GGGAGUUCUACAGUCCGACGAUCGUGAAUGAUGAAUUUUGCUGCUAUACGAACCUUCUCCUCAUCGGACAACUGCUCCUCCAGAUCCGCCAUCUUCCUUCUGGCGACAGACCGUGGCGCUGGUGGCAGCAGCGGCCACCUGACCAACAGAGGAUUGAGCAUCA
B22: 33058320_33060047_1444_CDS_ENSG00000170266_ENST00000307363|human|control|control (ssRNA)
RNA: GGGAGUUCUACAGUCCGACGAUCUCCCUGGGGGAUCCCAUCCACAGCAACAUAUGCUCGAUCGUGGACUCCAUUGAGGGGUGAAGAGAGAGGUGCUGGGUUGCUGCAAUCUUGAGGAAGUGUUGUCCGGUACAGCACAAACCCCAACAGAGGAUUGAGCAUCA

What follows are binders tested against T1, UNK ZnF1-3 (assay: nsRBNS (natural sequence RNA bind-n-seq); RBNS binding buffer (assumed for nsRBNS): 25 mM Tris pH 7.5, 150 mM KCl, 3 mM MgCl2, 0.01% Triton X-100, 500 ug/ml BSA, 20 U/ml SUPERase-In, 4 C; UNK is unkempt and MSI1 is Musashi-1; names of the RNAs are library labels; protein concentration not given here; high values mean tight binding).

Point of comparison: B7, binding signal 0.437 enrichment R. Against it:
- B1 — higher, 0.957 enrichment R
- B2 — higher, 6.32 enrichment R
- B3 — higher, 3.64 enrichment R
- B4 — higher, 4.14 enrichment R
- B5 — higher, 6.54 enrichment R
- B6 — higher, 0.733 enrichment R
- B8 — higher, 0.967 enrichment R
- B9 — higher, 1.14 enrichment R
- B10 — higher, 1.1 enrichment R
- B11 — higher, 19.2 enrichment R
- B12 — higher, 3.44 enrichment R
- B13 — higher, 3.67 enrichment R
- B14 — higher, 15.8 enrichment R
- B15 — higher, 1.44 enrichment R
- B16 — higher, 1.43 enrichment R
- B17 — higher, 1.53 enrichment R
- B18 — higher, 1.19 enrichment R
- B19 — higher, 7.35 enrichment R
- B20 — higher, 19.9 enrichment R
- B21 — higher, 0.822 enrichment R
- B22 — higher, 0.932 enrichment R
